Screening results (PubChem)
Compounds with a hit are over-represented: about 12% of the library has one in this group of screens.
PLK1 PBD block – blocks phosphopeptide binding to human PLK1 polo-box domain; P53350; Plk1 PBD binding of FITC phosphopeptide, fluorescence polarization; Potency, µM, hits mostly inhibitors; 2.8% of 360,000 active; AID 720504; also: series mostly up to about 57 µM; nearly all actives have a fitted effect of over 65% in size
PI5P4Ka inh – inhibitors of human PI5P4K alpha | P48426 | PI5P4Kalpha enzyme, ADP-Glo luminescence, 60 min; active compounds read low | max response, % | 1.2% of 330,000 active | AID 652105; active = max response of -50% or lower; inconclusive = between -30% and -50%; inactive = -30% or higher; also: value at the top dose of about 77 µM
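Controls without substrate or without enzyme flank wells where PI5P4Kalpha converts substrate using 5 microM ATP (final). Incubation lasts 60 minutes at room temperature; ADP formed is read by ADP-Glo luminescence.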
HP1b chromo inh – inhibitors of HP1-beta chromodomain binding to methylated histone tails; P83916; AlphaScreen HP1-beta / biotin-H3K9me3 peptide binding; Potency, µM (top dose mostly 114 µM), usual class: inhibitors; 0.56% of 390,000 active; AID 540317; also: nearly all actives have a fitted effect of over 70% in size
Target sequence (P83916 whole entry, looked up): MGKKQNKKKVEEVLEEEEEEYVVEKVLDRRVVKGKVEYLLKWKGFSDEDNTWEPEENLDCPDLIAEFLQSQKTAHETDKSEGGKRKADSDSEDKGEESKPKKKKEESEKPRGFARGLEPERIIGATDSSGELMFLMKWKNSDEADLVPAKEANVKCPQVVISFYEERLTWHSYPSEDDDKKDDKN
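HP1-beta protein (50 nM final) preincubated 30 min at room temperature with biotinylated H3(1-18)K9me3 peptide (50 nM) in PBS pH 7.4, 0.01% Tween-20, then compound added for 30 min. AlphaScreen streptavidin donor/nickel chelate acceptor beads (10 ug/mL final), 30 min dark, luminescence read.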
BAZ2B block – BAZ2B (human) inhibition; Potency, µM (series often up to 114 µM), hits mostly inhibitors; Q9UIF8; AlphaScreen BAZ2B-H3K14Ac peptide displacement; AID 504333; 4.4% of 360,000 active; also: nearly all actives have a fitted effect of over 60% in size
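BAZ2B (50 nM) with biotin-H3(5-23)K14Ac peptide (50 nM) in PBS pH 7.4, 0.01% Tween-20, preformed 30 min, then compound 30 min at room temperature; top concentration 110uM. AlphaScreen streptavidin donor/nickel chelate acceptor beads (10 ug/mL final), 20 min dark, signal read.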
G9a block – inhibitors of human histone lysine methyltransferase G9a. G9a H3K9 monomethylation, AlphaScreen, 2 h. Potency, µM (doses to about 102 µM), usual class: inhibitors. 8.8% of 350,000 active. AID 504332; also: nearly all actives have a fitted effect of over 75% in size
Target sequence (Q96KQ7 913-1193 limits assumed): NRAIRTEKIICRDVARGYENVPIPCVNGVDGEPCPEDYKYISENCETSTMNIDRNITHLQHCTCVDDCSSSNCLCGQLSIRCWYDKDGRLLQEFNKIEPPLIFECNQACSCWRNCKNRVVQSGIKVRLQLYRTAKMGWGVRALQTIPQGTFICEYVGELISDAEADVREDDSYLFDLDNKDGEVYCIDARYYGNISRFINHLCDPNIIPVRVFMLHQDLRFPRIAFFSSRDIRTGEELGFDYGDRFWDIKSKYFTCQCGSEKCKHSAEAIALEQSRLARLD
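AlphaScreen read-out: biotin-H3K9 peptide (500 nM) methylation by 20 nM enzyme with 20 uM SAM, 2 h at room temperature after 15 min compound preincubation; anti-monomethyl H3K9 antibody plus donor/acceptor beads, 10 min dark.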
JMJD2A Tudor – JMJD2A Tudor domain (human) inhibition; Potency, µM (series often up to 114 µM), hits mostly inhibitors; AlphaScreen JMJD2A-Tudor / H3K4me3 peptide binding; AID 504339; 4.4% of 390,000 active; also: nearly all actives have a fitted effect of over 50% in size
Hits are given with their value; n = inactive; u = inconclusive; x = not tested or not shown; [ ] = another dose, or the depositor's remark. Unless noted, calls follow the shape of the dose curve; as a rule, active = well fitted curve in the direction sought with a large enough effect; inconclusive = small, poorly fitted or top-dose-only effect, or another doubt; inactive = no such curve, though single readings can be large; an effect the other way counts as inactive or inconclusive.

SMILES	PLK1 PBD block	PI5P4Ka inh	HP1b chromo inh	BAZ2B block	G9a block	JMJD2A Tudor
CN(C(=O)CSc1nnc(-c2cccs2)o1)C1CCS(=O)(=O)C1 (centres undefined)	n	n	n	n	n	n
CCN(CC)CCNC(=O)c1ccc2c(=O)n3nc(Nc4ccccc4)sc3nc2c1	x	x	n	n	n	n
CCOC(=O)c1cccc(OCC(O)CNCCOc2ccccc2F)c1 (centres undefined)	n	n	70.8µM	u	50.1µM	17.8µM
COc1ccc(NC(=O)CCN2CCCCCC2)c(OC)c1	n	x	n	n	u	n
N#C/C(=C\c1ccc(-c2ccc(C(=O)O)cc2)o1)C(=O)Nc1ccc(F)cc1	n	n	n	u	x	u
CCCCn1nnnc1C(c1cc2ccccc2o1)N(Cc1ccccc1)Cc1ccccc1 (centres undefined)	n	n	x	x	x	x
CCc1ccc(C(C)NC(=O)c2ncn[nH]2)cc1 (centres undefined)	n	n	n	50µM	n	n
O=C(CNCc1ccc(Cl)cc1)Nc1ccc(C(=O)N2CCCCCC2)cc1	n	n	u	50.1µM	7.94µM	3.55µM
Cc1cccc(NC(=O)/C(=C\c2ccc([N+](=O)[O-])o2)NC(=O)c2ccc(Cl)cc2)c1	n	u	u	50µM	u	35µM
Cc1cc(C)c(C)c(OCC(=O)Nc2ccc(S(=O)(=O)Nc3nc(C)cc(C)n3)cc2)c1	x	x	n	n	14.1µM	n
Cc1c(Cl)cccc1NC(=S)C(=C([O-])c1ccc(Cl)s1)[n+]1ccccc1	n	n	u	x	x	50.1µM
Cc1ccccc1NC(=O)Cc1nc(COC(=O)c2nccnc2N)cs1	n	n	x	x	x	x
Cc1ccc(C)c(Nc2nc3ccccc3[nH]2)c1	n	n	n	x	x	n
Cc1c(C(=O)NN2CCCCC2)nn(-c2ccc(Cl)cc2Cl)c1-c1ccc(I)cc1	x	x	x	u	n	x
O=C(N/N=C(\Cc1ncc[nH]1)c1ccccc1)c1ccccc1	x	x	x	n	n	x
COc1ccc(OCC(=O)N/N=C/C=C/c2ccccc2)cc1	n	n	n	n	n	n
CN1C(=O)/C(=C/c2ccco2)SC1=Nc1ccc(N2CCOCC2)cc1	n	n	u	7.9µM	7.1µM	n
CC(C)C[C@H](NC(=O)c1[nH]cnc1C(=O)N[C@@H](C)c1ccccc1)C(=O)OCc1ccccc1	n	n	n	n	n[12.7 µM]	n
CCN(C[C@H]1N[C@@](C)(C(=O)OC)[C@H]2C(=O)N(C)C(=O)[C@@H]12)C(=O)Nc1ccc(Cl)cc1	n	n	n	x	x	n
Cc1cc(OC(C)C(=O)Nc2c(C(=O)c3ccc(F)cc3)oc3ccccc23)ccc1Cl (centres undefined)	x	x	n	n	n	n
Cc1ccc(S(=O)(=O)N2CCOCC2)cc1NC(=O)c1cc([N+](=O)[O-])ccc1N1CCOCC1	n	n	n	n	56.2µM	n
Cc1csc(=Nc2cccnc2)n1Cc1ccco1	n	n	n	45µM	n	n
O=C1NC(=S)SC1=Cc1cccs1	u	-67.5	u	x	x	n
CCCN1CCN(CCNC(=O)Nc2ccccc2OCC)CC1	x	x	n	n	n	n
Cc1cc(C)c(S(=O)(=O)Nc2nnc(C)s2)c(C)c1	3.36µM	u	n	n	n	u
SMILES	PLK1 PBD block	PI5P4Ka inh	HP1b chromo inh	BAZ2B block	G9a block	JMJD2A Tudor
Cc1ccc(C)c(NCC(=O)NNC(=S)Nc2ccccc2)c1	n	n	n	n	22µM	n
COC(=O)c1c(-c2ccc(OC)cc2)oc2ccc(-c3ccc(OC)nc3)cc12	n	n	n	n	n	n
Cc1ccccc1NCC(=O)N/N=C\C=C\c1cccc([N+](=O)[O-])c1	n	n	n	u	u	50µM
Cc1ccc(CNC(=O)C(CC(C)C)NS(=O)(=O)c2ccc3c(c2)oc(=O)n3C)cc1 (centres undefined)	x	x	n	n	n	n
CCc1nnc(NS(=O)(=O)c2ccc(NC(=S)NC(=O)c3cccnc3)cc2)s1	n	n	n	n	x	n
CCOC(=O)c1c(C)[nH]c(CCC(=O)Nc2ccc(Cl)cc2C)c1C	x	x	n	n	n	n
O=C(CSCc1cnn(-c2ccccc2)c1-n1cccc1)N1CCN(Cc2ccccc2)CC1	n	n	n	u	40µM	u
NC(=O)CN1C(=O)C2CCCCN2C(=O)c2ccccc21 (centres undefined)	n	n	n	n	n	n
Cc1cc[n+](-c2[nH]c(=O)sc2/C=N/N=C(\[O-])c2ccccc2)cc1	n	u	n	50µM	n	u
Cc1cccc(Nc2nc3c(S(=O)(=O)c4ccc(Br)cc4)nnn3c3ccsc23)c1C	x	x	n	n	n	n
FC(F)(F)c1cccc(NC(=S)NNC(=S)Nc2cccc(C(F)(F)F)c2)c1	x	x	x	u	35µM	x
Cc1ccc(S(=O)(=O)N2CCOCC2)cc1NC(=O)CSc1nnc(COc2ccccc2F)n1N	n	n	n	x	x	n
O=C(CNC(=O)c1ccccc1)N/N=C/c1cc(Br)ccc1O	n	n	n	n	n	n
Cc1ccc(CN(C(=O)COc2ccc(C)c(C)c2)C2CCS(=O)(=O)C2)o1 (centres undefined)	27µM	n	n	n	n	u
CSc1nnc(-c2cccc(NC(=O)c3ccccc3)c2)n1C	n	n	n	n	50.1µM	n
COC(=O)c1c(NC(NC(=O)C(C)C)C(Cl)(Cl)Cl)sc2c1CCCC2 (centres undefined)	n	n	n	n	u	n
NC(=O)CC(NC(=O)c1ccc(Br)cc1)c1ccc(N2CCN(c3ccccn3)CC2)c([N+](=O)[O-])c1 (centres undefined)	n	n	n	n	n[12.7 µM]	n
CC(=O)N1CCOc2ccc(S(=O)(=O)N3CCC(C(=O)NCc4ccccc4)CC3)cc21	n	n	n	n	n	n
O=C(C1=NN[C@@H]2C(=O)N(Cc3ccccc3)C(=O)[C@H]12)c1ccc([N+](=O)[O-])cc1	n	n	n	n	n	u
N#Cc1c(-c2ccco2)cc(-c2ccccc2)[nH]c1=O	n	n	n	70.8µM	x	u
O=C(NC1CCCC1)C(c1cccs1)N(CC1CCCO1)C(=O)Cc1cccs1 (centres undefined)	n	n	n	n	44.7µM	n
Cc1cccc(CN2C(=O)CC(c3ccc(Cl)cc3)c3c(C)nn(-c4nc(C)cc(C)n4)c32)c1 (centres undefined)	x	x	n	n	n	u
CCC(Sc1nc(-c2ccc(F)cc2)nc2c1Cc1c(CO)cnc(C)c1O2)C(=O)Nc1ccc(F)cc1 (centres undefined)	x	x	n	n	n	n
O=C1c2cccc3c([N+](=O)[O-])ccc(c23)C(=O)N1c1ccccn1	u	n	n	u	70.8µM	n[11.4 µM]
O=C(COC(=O)c1ccc(O)cc1)Nc1ccc2c(c1)OCO2	n	n	n	x	x	n
CC(C)Oc1cccc(NC(=O)C2(C)CCN2C(=O)C(C)C)c1 (centres undefined)	n	n	x	x	x	x
CN(C)c1ccc(-c2nn3c(-c4ccc(Cl)cc4Cl)nnc3s2)cc1	x	x	x	n	14µM	x
